# Where a name gives a salt, the structure may show the parent alone. ± gives the uncertainty stated by the source.
# Tested on: THP-1
# Assay: CD86 surface expression induction over DMSO control (% over DMSO); higher = stronger dendritic cell activation
# Details: exposure time: 24 h
# Description: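 hCLAT-like CD54 and CD86 surface expression on THP1 cells after 24 h exposure at a single concentration (highest non-cytotoxic concentration, or 100-200 µM if not cytotoxic). Flow cytometry (iQue) was run on 5,000 live cells.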
row,SMILES,CD86 surface expression induction
1,N=C1C=CC(=C(c2ccc(N)cc2)c2ccc(N)cc2)C=C1 [C.I. Basic Red 9 monohydrochloride] (10 µM),-3.84 ± 5
2,CCC(=O)C=Cc1ccc(OC)cc1 [1-(4-Methoxyphenyl)-1-pentene-3-one] (200 µM),6.83 ± 10
3,CN(C)c1ccc(SC#N)cc1 [4-(Dimethylamino)phenylthiocyanate] (10 µM),-14.3 ± 7
4,Nc1ncn([C@@H]2O[C@H](CO)[C@@H](O)[C@H]2O)c(=O)n1 [5-Azacytidine] (10 µM),-17.2 ± 5.3
5,CCCCCCC(C)O (stereo not given) [2-Octanol] (200 µM),0.56 ± 6.7
6,O=C1c2ccccc2C(=O)C1c1ccc2ccccc2n1 [D & C Yellow II] (10 µM),-14.2 ± 7.4
7,CCN(CC)c1ccc(C(=O)c2ccccc2C(=O)O)c(O)c1 [2-[4-(Diethylamino)-2-hydroxybenzoyl]benzoic acid] (10 µM),-12.1 ± 11
8,O=C(O)c1cccnc1Nc1cccc(C(F)(F)F)c1 [Niflumic acid] (100 µM),-3.19 ± 1.6
9,CC1=C(/C=C/C(C)=C/C=C/C(C)=C/C=O)C(C)(C)CCC1 [13-cis-Retinal (Vitamin A aldehyde)] (100 µM),64.3 ± 98
10,CC(C)CC(NC(=O)OCC1c2ccccc2-c2ccccc21)C(=O)O (stereo in doubt) [N-(9-Fluorenylmethoxycarbonyl)-L-leucine] (100 µM),-11.4 ± 2.7
11,CCCCCCCCCCCCCC[N+](C)(C)C [Tetradonium bromide] (10 µM),53 ± 19
12,O=C(CCCCCCC(=O)Nc1ccccc1)NO [Vorinostat (SAHA)] (100 µM),5.02 ± 4
13,CCCCCCCCCCCCCCCC[N+](C)(C)Cc1ccccc1 [Benzylhexadecyldimethylammonium chloride] (10 µM),57.5 ± 17
14,CO[C@@H]1[C@H](OC(=O)/C=C/C=C/C=C/C=C/C(=O)O)CC[C@]2(CO2)[C@H]1[C@@]1(C)O[C@@H]1CC=C(C)C [Fumagillin] (100 µM),-0.42 ± 8.1
15,COc1cc(Nc2c(C#N)cnc3cc(OCCCN4CCN(C)CC4)c(OC)cc23)c(Cl)cc1Cl [Bosutinib] (100 µM),5.12 ± 41
16,C=CC(=O)OCCn1c(=O)n(CCOC(=O)C=C)c(=O)n(CCOC(=O)C=C)c1=O (10 µM),14.2 ± 10
17,CC1COc2ccccc2N1C(=O)C(Cl)Cl (stereo not given) [Benoxacor] (10 µM),17.1 ± 5.4
18,CCCSS/C(CCO)=C(/C)N(C=O)Cc1cnc(C)nc1N [Prosultiamine] (10 µM),-13 ± 4.4
19,CN(C)c1ccc(C(=C2C=CC(=[N+](C)C)C=C2)c2ccccc2)cc1 [Malachite green oxalate*] (10 µM),195 ± 53
20,"COc1cc(C(C)(C)C)c(O)c(C(C)(C)C)c1 [2,6-Di-tert-butyl-4-methoxyphenol] (200 µM)",18.9 ± 43

row,SMILES,CD86 surface expression induction
1,C=CCOC(=O)/C=C\C(=O)OCC=C [Diprop-2-en-1-yl (2Z)-but-2-enedioate] (203 µM),29.9 ± 1.4
2,CCN(CC)CCSC(=O)C(c1ccccc1)c1ccccc1 [Thiphenamil] (200 µM),107 ± 65
3,C=CC(=O)OCCOC(=O)CCC(=O)O [4-[2-(Acryloyloxy)ethoxy]-4-oxobutanoic acid] (200 µM),-12.9 ± 36
4,O=c1[nH]sc2cc(Cl)ccc12 [Ticlatone] (10 µM),-7.52 ± 22
5,CCCCc1ccc2[nH]c(NC(=O)OC)nc2c1 [Parbendazole*] (200 µM),65.8 ± 110
6,CCOc1ccc2nc3cc(N)ccc3c(N)c2c1 [Ethacridine lactate monohydrate] (200 µM),42.2 ± 53
7,CC(=O)C1(C)CC2=C(CCCC2(C)C)CC1C (stereo not given) (100 µM),9.62 ± 13
8,CC(C)NC(=O)c1ccc(C=O)cc1 [N-isopropyl-4-formylbenzamide] (100 µM),-3.04 ± 5.2
9,CCCCOCCOCCOCCO [2-[2-(2-Butoxyethoxy)ethoxy]ethanol] (115 µM),12.7 ± 12
10,COC(=O)Nc1nc2ccc(C(=O)C3CC3)cc2[nH]1 [Cyclobendazole] (100 µM),7.71 ± 16
11,"Nc1cc(Cl)c(O)c(Cl)c1 [4-Amino-2,6-dichlorophenol] (100 µM)",-14.4 ± 29
12,"Nc1nnc(-c2ccc([N+](=O)[O-])o2)o1 [2-Amino-5-(5-nitro-2-furyl)-1,3,4-oxadiazole] (10 µM)",-2.6 ± 2.1
13,CCCCCCCCCCCCOCCO [2-(Dodecyloxy)ethanol] (200 µM),57 ± 59
14,Cc1ccc(O)c(-n2nc3ccccc3n2)c1 [2-(2H-Benzotriazol-2-yl)-4-methylphenol] (100 µM),-18.9 ± 28
15,"Nc1ccc(Nc2ccccc2)cc1 [N-Phenyl-1,4-benzenediamine] (200 µM)",44.2 ± 39
16,Cc1ccc2c(c1[N+](=O)[O-])C(=O)c1ccccc1C2=O [2-Methyl-1-nitroanthraquinone] (10 µM),7.64 ± 3.5
17,CC(C)(C)c1ccc(S)cc1 [4-tert-Butylbenzenethiol] (200 µM),12.9 ± 21
18,"Cc1c2ccccc2c(C)c2c1ccc1ccccc12 [7,12-Dimethylbenzanthracene] (10 µM)",47.5 ± 61
19,C=C(C)C(=O)Nc1ccc(Cl)c(Cl)c1 [Chloranocryl] (100 µM),-22.2 ± 23
20,O=C(Nc1ncc([N+](=O)[O-])s1)c1cccs1 [Tenonitrozole] (10 µM),-9.19 ± 11

# Source: the supplement of paper PMC10933113
